Giardia FBPA inh = qHTS Assay for Inhibitors of Fructose-1,6-bisphosphate Aldolase from Giardia Lamblia; A8B2U2; purified Giardia FBPA; Potency, µM (series often up to 59.6 µM), hits mostly inhibitors; 290,000 tested, 0.71% active; AID 2451, 2010; also: nearly all actives have a fitted effect of over 55% in size
Target sequence (A8B2U2 whole entry, looked up): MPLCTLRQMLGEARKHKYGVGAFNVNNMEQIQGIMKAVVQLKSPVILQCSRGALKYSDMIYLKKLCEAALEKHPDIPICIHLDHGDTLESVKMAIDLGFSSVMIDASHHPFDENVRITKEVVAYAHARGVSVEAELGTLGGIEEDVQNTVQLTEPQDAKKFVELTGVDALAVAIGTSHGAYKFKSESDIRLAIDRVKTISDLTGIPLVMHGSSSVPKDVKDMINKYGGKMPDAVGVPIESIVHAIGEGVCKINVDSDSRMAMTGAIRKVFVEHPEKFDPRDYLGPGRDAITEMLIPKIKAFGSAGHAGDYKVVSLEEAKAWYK
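40 nM FBPA preincubated 10 min at RT with compound (up to 57.5 uM final), then substrate plus GAPDH/TPI/NAD/arsenate coupling and diaphorase/resazurin added. Fluorescence read after 20 min at RT, 525/598 nm.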
Shiga toxin inh = A qHTS for Small Molecule Inhibitors of Shiga Toxin; Vero cells, Shiga toxin protein synthesis inhibition reporter; inhibition, % at 38.7 µM; 290,000 tested, 9.2% active; AID 2315, 2010; in the data active = inhibition mostly above about 28%, no sharp cut-off; inactive = mostly below about 43%
Cycloheximide cs = Cycloheximide Counterscreen for Small Molecule Inhibitors of Shiga Toxin; max response, %; AID 2314, 2010; 300,000 tested, 12% active; cell reporter, cycloheximide protein synthesis inhibition counterscreen; in the data active = max response mostly above about 13%, no sharp cut-off; inactive = mostly below about 14%; also: read at 38.3 µM for the half of the compounds with a filed dose
NS1 inh = qHTS Assay for Inhibitors of Influenza NS1 Protein Function; Potency, µM (top dose mostly 46.1 µM); 270,000 tested, 0.4% active; AID 2326, 2010; calls by dose curve; also: actives are rising curves; nearly all actives have a fitted effect of over 50% in size
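Growth recovery, yeast-based: influenza A NS1 expressed in S. cerevisiae causes slow growth, and suppressors are detected by OD600. The parent strain without NS1 is used as positive control.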
LmPK inhibitor = qHTS Assay for Inhibitors of Leishmania Mexicana Pyruvate Kinase (LmPK); purified LmPK, Kinase-Glo ATP luminescence, 1 h; Potency, µM (top dose mostly 57.5 µM), most hits filed as inhibitors; 290,000 tested, 0.37% active
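Kinase-Glo luminescence read after 1 h RT reaction of 0.1 nM LmPK with 0.5 mM PEP and 0.1 mM ADP. Activity scaled between uninhibited and enzyme-free controls.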
A number is an active result; - = inactive; ? = inconclusive; . = no result shown; + = active, no number; [ ] = dose if it differs, or a comment. Most compounds without a hit are left out; they make up all but 14% or so of the library. Unless noted, calls follow the shape of the dose curve; as a rule, active = well fitted curve in the direction sought with a large enough effect; inconclusive = small, poorly fitted or top-dose-only effect, or another doubt; inactive = no such curve, though single readings can be large; an effect the other way counts as inactive or inconclusive.

SMILES	Giardia FBPA inh	Shiga toxin inh	Cycloheximide cs	NS1 inh	LmPK inhibitor
CCOC(=O)c1cc(-c2nnc(-c3ccc(Cl)cc3)o2)c(C)nc1C	-	-	-	-	-
COc1ccc(C(=O)Nc2cc(C)on2)cc1OC	-	-	-	-	-
Cc1c(NC(=O)CSCc2ccco2)c(=O)n(-c2ccccc2)n1C	-	-	-	-	-
CCN1C(=O)c2ccc(C(=O)Nc3ncc(C)s3)cc2C1=O	-	56.0	50.8	-	-
COc1ccc(-c2c([C@H]3[C@@H]4C=CCC[C@@]4(C)C(=O)N3Cc3ccccc3)ccc3ccccc23)cc1OC	-	-	-	-	-
COc1ccc(C(=O)/C=C/c2cccs2)c(OC(=O)c2cccc([N+](=O)[O-])c2)c1	-	131.7	59.7	-	-
CCOC(=O)c1c(C)[nH]c(O)c1C=Nc1ccccc1	-	-	-	-	-
CS(=O)(=O)N(C(=O)NC(=O)NC12CC3CC(CC(C3)C1)C2)C1CCCCC1	-	-	-	.	-
COc1ccc(COC2OC[C@]3(C)[C@H]4C5=C(CN3C(=O)OC(C)(C)C)[C@H](C)C(CO)C(CO)C5CC[C@@H]24)cc1 (stereo partly specified)	-	.	.	.	.
Cn1c(SCc2ccccc2[N+](=O)[O-])nnc1-c1cccnc1	-	51.4	23.5	.	-
CS(=O)(=O)N(CC(=O)NCCSCc1cccc(Cl)c1)c1ccc(F)cc1	-	.	-	-	-
CN(c1ccccc1)S(=O)(=O)c1ccc(NC(=O)c2ccccc2)cc1	-	+	-	-	-
O=c1oc2ccccc2c(Nc2cc3ccccc3cc2O)c1[N+](=O)[O-]	6.29µM	111.5	53.4	-	-
O=C1N/C(=C\c2ccc(O)cc2)C(O)=C1C=NCc1ccccc1	-	-	15.9	-	-
Cc1ccc(CNC(=O)Nc2ccc(C)cc2)cc1	-	-	22	-	-
Cc1nn(-c2nc3ccccc3[nH]2)c(N)c1-c1ccccc1	-	66.9	41.9	-	-
CC(C)c1nnc(N2C(=O)C(O)=C(C(=O)c3cccs3)C2c2ccccc2)s1 (stereo unspecified)	?	55	21	-	-
CCOc1ccc(-c2nc(C#N)c(NCC(C)C)o2)cc1	-	-	-	-	-
O=C(CSc1nnc(-c2ccco2)o1)Nc1ccccc1Cl	.	-	16	-	-
Cc1nc(NC(=O)CSc2ccccc2N)sc1C	-	-	25	-	-
Cc1cccc(C(=O)OCC(=O)NCCCc2ccccc2)c1	-	-	-	-	-
Cc1ccc(NCCC(=O)c2cccc([N+](=O)[O-])c2)c(C)c1	-	-	35	-	-
CCS(=O)(=O)c1ccc2oc(Nc3ccccc3C)nc2c1	-	69	54	-	?
C#CC(C)OC(=O)Nc1cccc(Cl)c1 (stereo unspecified)	-	41	32	.	.
Cc1nc2c(C)cccc2cc1C(=O)N/N=C/c1ccc(N(C)C)cc1	-	-	-	-	-
SMILES	Giardia FBPA inh	Shiga toxin inh	Cycloheximide cs	NS1 inh	LmPK inhibitor
CC(C)c1ccc(-c2nnn(CCC#N)n2)cc1	-	72.2	26.7	-	-
Cc1nc(C)c(-c2csc(Nc3cccc(O)c3)n2)s1	-	35	45	-	-
O=C(/C=C/C=C/c1ccccc1)c1ccco1	-	102.8	51.3	-	-
Clc1cc(Cl)cc(C2=N[C@@H](Cc3ccccc3)CO2)c1	-	-	-	.	.
Cc1ccc(O)c(Nc2c3ccccc3nc3ccccc23)c1	-	33	21	-	-
O=C(CCC1CCCC1)NCc1cccs1	-	-	26	-	-
O=C(c1cc(C(F)(F)F)cc(C(F)(F)F)c1)N1CCC2(CCN(Cc3nccs3)CC2)CC1	-	.	.	.	.
CCOC(=O)N1CCC(NC(=O)c2cc(C(=O)Nc3ccc(S(=O)(=O)N4CCCCC4)cc3)ccc2CO)CC1	-	-	-	.	-
Cc1c(Nc2ncnc3c2cnn3-c2ccccc2)c(=O)n(-c2ccccc2)n1C	-	-	-	-	-
Cc1c(C)c2c(c(C)c1O)CCC(C)(COc1ccc(Cc3sc(=O)[nH]c3O)cc1)O2 (stereo unspecified)	-	-	-	.	.
COCC(=O)N1CCC(Oc2ccc(C(=O)N[C@H](C(=O)OC)C(C)C)cc2)CC1	-	-	-	-	-
COc1ccc2nc(NNC(=O)COc3ccccc3)sc2c1	-	-	-	-	-
CCC(=O)c1cn(CC(=O)Nc2ccc(C)cc2C)c2ccccc12	-	.	-	-	-
COc1ccc(C(=O)NCCc2cnc[nH]2)cc1OC	-	-	-	-	-
COc1ccccc1Nc1nnc(SCC(=O)N2CCCC2=O)s1	-	-	-	-	-
